Screens as filed in PubChem BioAssay.
The list is a sample of the results.
aSyn UTR act: Activators working through SNCA 5'UTR binding (MLPCN); activity score, % (tested at 7.5 µM), hits read low; alpha-synuclein 5'UTR reporter, activators screen; actives 7.1% (n = 300,000); AID 1814; in the data active = activity score below about -60%
An asterisk follows results filed as active.

SMILES | aSyn UTR act
Cc1ccccc1NC(=O)n1ncc2cc(Cl)ccc21 | -98*
CC1CCN(C(=O)CNC(=O)c2ccc(Cl)cc2Cl)CC1 | -81*
O=C(Nc1cnc2sccn2c1=O)c1ccccc1Cl | -180*
CCc1nnc(NC(=O)CSc2ccc(-c3ccc(C)cc3)nn2)s1 | -70*
CC(Cc1ccccc1)NC(=O)c1cc2ccccc2o1 (stereo unspecified) | -162*
Nc1ccc2c(c1)sc1ccccc12 | -148*
O=C(NCc1ccco1)c1cccc(-c2nnc(-c3ccccc3)o2)c1 | -71*
COc1ccc(NCc2nc3ccccc3n2CCOc2ccc(C)cc2)cc1 | -114*
c1ccc(-c2cnc(CSc3nnc4ccccn34)o2)cc1 | -94*
COc1ccc(N=c2sc3ccccc3n2C)cc1 | -172*
O=C(Nc1ccc2nc(C3CC3)n(Cc3ccccc3)c(=O)c2c1)C1CC1 | -251*
COc1ccc(-c2nc(SCc3ccccc3)n(C(=O)c3ccco3)n2)cc1 | -81*
CN(C)c1cc(N/N=C/c2ccc(Cl)cc2)nc(N(C)C)n1 | -64*
O=C(NC1CCCCC1)c1noc2c1CCCCC2 | -90*
CC(C)(C)c1ccc(-c2noc(-c3ccno3)n2)cc1 | -120*
CC1(CC(=O)N/N=C/c2ccc(OCc3ccc(Cl)cc3Cl)cc2)OCCCO1 | -106*
C/C(=N\OC(=O)c1cccc(C)c1)c1sc(-c2ccccc2)nc1C | -147*
CCn1c2ccccc2c2cc(CNCc3ccc(OC)cc3OC)ccc21 | 63
CCOC(=O)c1ccc(NC(=O)Nc2ccon2)cc1 | 64
Cc1ncoc1C(=O)Nc1cccc(Cl)c1 | -92*
CNC(=O)/C(C#N)=C/c1ccc(-c2ccc(OC)cc2[N+](=O)[O-])o1 | -76*
Cc1cc(C)c2nc(-n3nc(C)cc3N)cc(C)c2c1 | -162*
c1ccc2nc(-c3ccncc3)ccc2c1 | -96*
Cc1ccc(NC2=C/C(=N/S(=O)(=O)c3cccs3)c3ccccc3C2=O)cc1C | -155*
C=CCn1c(N)c(C(=O)Nc2ccc(C)cc2)sc1=S | -149*
SMILES | aSyn UTR act
Cc1cc(C)nc(NC(=O)CSc2nc3ccccc3o2)n1 | -153*
Cc1csc(NC(=O)Cc2ccc(F)cc2)n1 | -65*
Cc1ccc(-n2nc3c([n+]2[O-])CCc2c-3no[n+]2[O-])cc1 | -141*
COc1cc(NC2CCCCC2O)c2nc(-c3ccc(Cl)cc3)ccc2c1 (stereo unspecified) | -94*
COc1cccc(C(=O)OCC(=O)c2c[nH]c3ccccc23)c1O | -105*
CC(C)(CO)NC(=O)c1ccc2c(c1)C(=O)c1ccccc1-2 | -96*
CC1CN(c2ccc([N+](=O)[O-])c(NCCOc3ccc(Cl)cc3)c2)CC(C)N1 (stereo unspecified) | 104
O=C(Nc1ccc2c(c1)OCO2)c1ccc(Br)s1 | -240*
COc1ccc(-c2nsc3c(N4CCN(S(=O)(=O)c5ccccc5F)CC4)ncnc23)cc1 | -69*
COC(=O)c1ccc(NC(=O)c2ccccc2SC)cc1 | -67*
Cn1cc(/C=C2\SC(=O)N(c3ccc(O)cc3)C2=O)c2ccccc21 | -86*
COc1ccc(Nc2ncnc3c2oc2ccccc23)cc1 | -160*
CCCOc1cccc(-c2cc(-c3n[nH]c(=S)n3CC)c3ccccc3n2)c1 | -72*
c1ccc(Cn2nnc(-c3ccccc3)n2)cc1 | -62*
CC(=O)N1CCn2c3ccc(C)cc3c3cccc1c32 | -83*
Cc1nc(NC(C)C)c2cnn(CCc3ccccc3)c2n1 | -133*
Cc1ccc(C(=O)CCC2CCCC2=O)cc1 (stereo unspecified) | -100*
O=C(CC(Nc1ccc(F)cc1)c1ccccc1)c1ccccc1 (stereo unspecified) | -89*
O=c1c2c(nc3c(-c4ccc(Cl)cc4)c[nH]n13)CCCC2 | 66
CC(=O)N(Cc1ccc(F)cc1)C1=C(NCc2ccccc2)C(=O)c2ccccc2C1=O | 92
Cc1ccc(C(=O)c2cnc3cc4c(cc3c2S(=O)(=O)c2ccccc2)OCCO4)cc1 | -133*
COc1ccc(C2CC(c3cccs3)=NN2S(C)(=O)=O)cc1 (stereo unspecified) | -85*
Cc1ccc(-n2c(C)csc2=N)cc1 | -175*
CCO[C@H]1OC(C(=O)NCc2nc3ccccc3[nH]2)=C[C@@H](C2CC2)[C@@H]1CCCO | 80
CN(C)c1ccc(/C=C2\SC(=O)N(CCc3nnc(N)s3)C2=O)cc1 | 80
SMILES | aSyn UTR act
C=CCn1c(=O)c(C(=O)Nc2ccc(C)cc2)c(O)c2ccccc21 | -76*
CCOc1ccc(C(=O)N/N=C/c2ccccc2[N+](=O)[O-])cc1 | -126*
Cc1ccccc1CNC(=O)Nc1ccc(Cl)cc1 | -110*
Cc1ccnc(NC(=O)CCC(=O)c2cccs2)c1 | 84
CC(=O)c1ccc(NC(=O)C(C)Sc2nnc(C3CCCCC3)o2)cc1 (stereo unspecified) | -128*
O=C(N/N=C/C(Br)=C/c1ccccc1)c1ccccc1F | -201*
COc1ccc(C2c3ccc4ccccc4c3Oc3ncn(CCCN(C)C)c(=N)c32)cc1 (stereo unspecified) | 90
CCn1c(=O)c2cc(C(=O)NCCCOC)sc2c2ccccc21 | -85*
O=C(c1cc(COc2ccc3c(c2)CCCC3)on1)N1CCCC1 | -118*
c1cc2c(cc1Nc1nc(-c3ccc4c(c3)OCO4)cs1)OCCO2 | -89*
N/C(Cc1cccs1)=N\OC(=O)COc1ccc(Cl)cc1Cl | -154*
COc1cc(C)c(Cl)c(C)c1S(=O)(=O)NC1CC(C)(C)NC(C)(C)C1 | -160*
COCC1CCCN(C(=O)c2cc(COc3ccc(C(C)=O)cc3)on2)C1 (stereo unspecified) | -149*
COc1cccc(/C=C2\CCc3ccccc3C2=O)c1 | -97*
O=[N+]([O-])c1cccc(-c2nc3ccc([N+](=O)[O-])cc3[nH]2)c1 | -142*
NNC(=O)c1ccc(COc2ccc3ccccc3c2)cc1 | -76*
COc1cc(C)c(C(=O)CC(=O)c2c(C)cc(OC)cc2C)c(C)c1 | 72
